HEK cytotox – Cytotoxic Profiling in HEK 293 Cell Line of Diverse Libraries Using Quantitative High-Throughput Screening; HEK 293 viability, ATP luminescence (CellTiter-Glo), 48-72 h; Potency, µM (highest dose often 115 µM), actives largely listed as inhibitors; hit rate 6.6% among 94,000; AID 1345083, 2018; further: nearly all actives have a fitted effect of over 60% in size
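CellTiter-Glo luminescence (cellular ATP) was read after 48 or 72 hr of compound exposure at 37 degree Celsius. Cells were HEK 293 plated at 250 cells/well.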
Luciferase inh – Firefly luciferase inhibition profiling of diverse chemical library using quantitative high-throughput screening. Luciferin 4-monooxygenase (Photinus pyralis), P08659. purified P. pyralis luciferase, luminescence, biochemical. Potency, µM (titrated, usually from 115 µM), actives largely listed as inhibitors. hit rate 2.5% among 76,000; further: nearly all actives have a fitted effect of over 65% in size
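Cell-free enzyme assay, 10nM P. pyralis luciferase, luciferin and ATP each at 10uM. Inhibition profiled over a 6-point titration, read as luminescence.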
NPR1 antag – Natriuretic polypeptide receptor (hNpr1) antagonism - Primary qHTS | Atrial natriuretic peptide receptor 1 (Homo sapiens), P16066 | HEK293 hNpr1 GloSensor cGMP, ANP-stimulated luminescence | Potency, µM (series often up to 46.3 µM), hits mostly inhibitors | hit rate 1.6% among 76,000; calls by dose curve; further: nearly all actives have a fitted effect of over 60% in size
Target sequence (P16066 whole entry, looked up): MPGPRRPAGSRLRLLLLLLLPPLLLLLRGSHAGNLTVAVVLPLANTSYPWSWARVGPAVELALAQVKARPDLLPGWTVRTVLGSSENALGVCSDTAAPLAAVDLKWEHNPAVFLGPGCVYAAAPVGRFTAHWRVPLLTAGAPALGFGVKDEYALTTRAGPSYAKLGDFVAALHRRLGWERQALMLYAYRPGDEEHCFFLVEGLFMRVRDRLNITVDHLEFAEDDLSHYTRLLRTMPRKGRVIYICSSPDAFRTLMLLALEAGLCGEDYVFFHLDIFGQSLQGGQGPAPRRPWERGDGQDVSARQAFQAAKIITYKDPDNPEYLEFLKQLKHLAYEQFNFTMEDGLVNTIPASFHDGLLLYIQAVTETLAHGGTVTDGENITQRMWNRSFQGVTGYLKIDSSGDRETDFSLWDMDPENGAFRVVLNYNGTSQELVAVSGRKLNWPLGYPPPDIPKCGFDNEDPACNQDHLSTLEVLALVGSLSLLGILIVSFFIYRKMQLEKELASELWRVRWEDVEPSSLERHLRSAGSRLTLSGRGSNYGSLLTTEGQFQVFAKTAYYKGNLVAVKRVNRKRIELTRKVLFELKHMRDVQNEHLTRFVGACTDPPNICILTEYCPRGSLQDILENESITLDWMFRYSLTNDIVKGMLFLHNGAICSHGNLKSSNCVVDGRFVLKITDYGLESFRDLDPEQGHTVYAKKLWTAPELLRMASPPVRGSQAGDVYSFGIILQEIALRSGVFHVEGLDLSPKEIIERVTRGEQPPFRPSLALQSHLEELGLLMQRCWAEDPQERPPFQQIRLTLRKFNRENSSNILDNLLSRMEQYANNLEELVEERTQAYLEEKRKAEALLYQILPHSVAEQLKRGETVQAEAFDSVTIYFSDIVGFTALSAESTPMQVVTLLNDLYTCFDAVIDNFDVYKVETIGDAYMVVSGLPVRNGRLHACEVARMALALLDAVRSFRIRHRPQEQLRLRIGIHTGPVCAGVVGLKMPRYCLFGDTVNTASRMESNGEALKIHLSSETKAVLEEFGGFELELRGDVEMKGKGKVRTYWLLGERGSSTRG
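HEK293 cells stably expressing human Npr1 and cGMP GloSensor pGS-40F, loaded 2 h with 2% GloSensor reagent, given compound 30 min at room temperature. Luminescence read before and 20 min after 0.1 nM hNppA.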
GPT2 inhibitor – Primary qHTS assay for inhibitors of Glutamate pyruvate transaminase 2 (GPT2) | Recombinant GPT2, coupled pyruvate oxidase/HRP Amplex Red fluorescence | Potency, µM (series often up to 57.7 µM), usual class: inhibitors | hit rate 0.25% among 100,000 | AID 1671188, 2021; further: nearly all actives have a fitted effect of over 60% in size
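GPT2 10ng/uL, a-KG 250uM, L-Ala 2mM, HEPES pH7.5 + 0.0001% Tween; 30 min RT. Then Amplex mix (PO/HRP/ThPP), 30 min RT dark, fluorescence. AOA 50uM used as positive control.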
NIH3T3 tox – Cytotoxic Profiling in NIH 3T3 Cell Line of Diverse Libraries Using Quantitative High-Throughput Screening | NIH 3T3 viability, CellTiter-Glo ATP luminescence, 48-72 h | Potency, µM (series often up to 96.7 µM), actives largely listed as inhibitors | hit rate 4.3% among 94,000 | AID 1345082, 2018; further: nearly all actives have a fitted effect of over 55% in size
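ATP-dependent luminescence (CellTiter-Glo) served as the viability signal for NIH 3T3 cells treated with compound for 48 or 72 hr at 37 °C.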
Each line names hits and unclear results; the compound was inactive in the other large screens; ! = repeats disagree. Compounds with a hit are over-represented: about 10% of the library has one in this group of screens. Unless noted, the call rests on the fitted dose curve; in most records, active means well fitted curve in the direction sought with a large enough effect; inconclusive means small, poorly fitted or top-dose-only effect, or another doubt; inactive means no such curve, though single readings can be large; an effect the other way counts as inactive or inconclusive.

CN(Cc1cnc2ccccn12)C(=O)c1cc(COc2ccc(F)cc2F)on1	HEK cytotox inconclusive, NPR1 antag inconclusive, NIH3T3 tox inconclusive
C=CCN1C[C@@H]2C[C@@H](C(=O)NC)N(C(=O)CCCCC)c3cccc(c32)[S+]1(=O)[O-]	NIH3T3 tox inconclusive (no result: Luciferase inh, NPR1 antag)
Cc1ccccc1CN1CCc2c(n(Cc3ccccc3)n(-c3ccccc3)c2=O)C1	HEK cytotox 89µM, NIH3T3 tox 89µM
O=C(c1ccc(C(F)(F)F)cc1)N1CCN(C(=O)c2nc3cccnc3n(C3CC3)c2=O)CC1	NIH3T3 tox inconclusive (no result: Luciferase inh, NPR1 antag)
O=C(NC1CC1)c1ccc2nnc(CC3CC3)n2c1	none (no result: Luciferase inh, NPR1 antag)
CC(C)CNc1ccc2c(n1)C(C)(C(=O)NC1CCOCC1)CN(Cc1ccccc1)C2 (stereo not given)	HEK cytotox 79.4µM, NIH3T3 tox inconclusive
O=C1Nc2ccccc2C12CCN(S(=O)(=O)c1cccs1)C2 (stereo not given)	HEK cytotox 89.1µM, NIH3T3 tox inconclusive
Cc1cccc2nc(CNC(=O)c3cc(COc4ccc(F)cc4F)on3)cn12	HEK cytotox inconclusive, NIH3T3 tox 31.6µM
COc1ccccc1-c1cccc(CN2CCCC(C(=O)N3CCCC(C)C3)C2)c1 (stereo not given)	HEK cytotox 39.8µM, NIH3T3 tox inconclusive (no result: Luciferase inh, NPR1 antag)
COc1ccc(-n2c(=O)c3c(n2Cc2ccccc2)CN(C(=O)C(C)C)CC3)cc1	NIH3T3 tox 10µM
COC(=O)[C@@H]1Cc2c([nH]c3ccccc23)[C@H]2C[C@@H](N3CCOCC3)C[C@@H](c3ccc(OC(F)(F)F)cc3)N21	HEK cytotox inconclusive, NIH3T3 tox 44.7µM
COC(=O)N(C)C1CCCc2ccccc21 (stereo not given)	HEK cytotox inconclusive, GPT2 inhibitor inconclusive
COc1ccc(CNC(=O)CCC2CCCN(C(=O)CN3CCOC3=O)C2)c(OC)c1 (stereo not given)	GPT2 inhibitor inconclusive
COc1cccc(NC(=O)O[C@@H]2CC[C@]3(C)[C@H](CC[C@H]4OC(=O)C[C@H]43)[C@]2(C)CO)c1	HEK cytotox inconclusive
CC(C)N1C(=O)C2(CCCCC2)C1C(=O)NCCCN1CCCCC1 (stereo not given)	none
COc1ccc(-c2ccc(NC(=O)c3ccccc3C)cc2)nn1	HEK cytotox 40µM, NIH3T3 tox inconclusive (no result: Luciferase inh, NPR1 antag, GPT2 inhibitor)
O=C(Cc1c[nH]c2ncc(-c3ccc(Oc4ccccc4)cc3)cc12)NCc1cccnc1	HEK cytotox 39.8µM, NPR1 antag inconclusive, NIH3T3 tox inconclusive
Cc1cc(C)n(CC(=O)N2CCCC(C)(Cc3ccc4c(c3)OCO4)C2)c(=O)n1 (stereo not given)	none
Cc1cc(-c2nccc3c(=O)cc(N(C)c4ccccc4)oc23)ccn1	HEK cytotox inconclusive, NIH3T3 tox 10µM
O=C1Cc2c(-c3cccc(C(F)(F)F)c3)n[nH]c2CN1CCc1ccncc1	HEK cytotox 89.1µM, NIH3T3 tox inconclusive
COc1ccc(Cn2c(=O)c(C(=O)NCCCc3ccccc3)nc3cccnc32)cc1	HEK cytotox inconclusive, NIH3T3 tox inconclusive (no result: Luciferase inh, NPR1 antag)
Cn1cc(-c2ccc3c(n2)CN(Cc2ccccc2)C(=O)CO3)cn1	HEK cytotox inconclusive, NIH3T3 tox 40µM
CC(C)CC(=O)N1CCCN(Cc2ccc3c(c2)OCO3)c2ccccc21	HEK cytotox inconclusive, NIH3T3 tox inconclusive
Cc1nn(-c2ccccc2)c2c1C(C1CC1)N(C1CN(C(=O)NC(C)(C)c3ccccc3)C1)C2=O (stereo not given)	HEK cytotox inconclusive, NIH3T3 tox 14µM (no result: Luciferase inh, NPR1 antag, GPT2 inhibitor)
O=C(C1CC1)N1CCN(c2ccnc3ccnn23)CC1	none (no result: Luciferase inh, NPR1 antag)
O=C(c1ccccn1)N1CCC(n2c(=O)[nH]c3ccccc32)CC1	none (no result: Luciferase inh, NPR1 antag)
COc1cccc(N2C(=O)NC(=NC3CCCC3)C23CCCN(CCC(C)C)C3)c1 (stereo not given)	HEK cytotox inconclusive, NIH3T3 tox 31.6µM (no result: Luciferase inh, NPR1 antag)
O=C(NCCCc1ccccc1)C1CCN(C(=O)c2ncn3c2COC(c2ccccc2)C3)CC1 (stereo not given)	Luciferase inh 16µM, GPT2 inhibitor inconclusive
COc1cccc(-c2ccc(CN3CCCC(NC(=O)C4CC4)C3)cc2)c1 (stereo not given)	HEK cytotox 35µM, NIH3T3 tox inconclusive (no result: Luciferase inh, NPR1 antag, GPT2 inhibitor)
CC(=O)N1CCC2(CC1)OC(=O)N(Cc1ccc(O)cc1)C2(C)c1ccccc1 (stereo not given)	NIH3T3 tox inconclusive
O=C(O)c1ccc(CN2Cc3[nH]cnc3C[C@H]2C(=O)NCc2ccco2)cc1	none
CC(C)Oc1ccc(CN2CCc3nc(N4CCN(C)CC4)[nH]c(=O)c3CC2)cc1	none
Cc1cnc(NC(=O)c2ccc3c(c2)OCCN(C2CCC2)C3)s1	HEK cytotox inconclusive, Luciferase inh inconclusive, NIH3T3 tox inconclusive
O=C(C1CCCN(Cc2cccc(-c3cccs3)c2)C1)N1CCN(Cc2ccccc2)CC1 (stereo not given)	HEK cytotox inconclusive, NIH3T3 tox 35µM (no result: Luciferase inh, NPR1 antag)
CN(CC[C@H]1CN(C(=O)c2ccc(C(F)(F)F)cc2)CC[C@H]1CC(=O)O)c1ccccc1	NIH3T3 tox 35.5µM
COc1ccccc1CNC[C@H]1Cn2c(-c3cccc(Cl)c3)cnc2CO1	HEK cytotox 79µM, NIH3T3 tox inconclusive
Cn1ccc2c(C(=O)NCc3cnccn3)nc(-c3cccc(N4CCOCC4)c3)cc21	NIH3T3 tox inconclusive
COc1ccc(-n2c(=O)c3c(n2Cc2ccccc2)CN(C(C)=O)CC3)cc1	NIH3T3 tox inconclusive
Cc1ccc(C2NC(=O)N(CC(=O)Nc3ccc(Br)cc3F)C3=C2C(=O)OC3)cc1 (stereo not given)	HEK cytotox 35.5µM, NIH3T3 tox inconclusive
Cc1c(-c2ccc(F)cc2)[nH]c2ccc(CNCc3cnn(C)c3)cc12	HEK cytotox 40µM, Luciferase inh inconclusive, NIH3T3 tox 40µM
CCOc1cccc(-c2nc(C(=O)NCc3ccccc3)cs2)c1	HEK cytotox inconclusive, NPR1 antag inconclusive, NIH3T3 tox inconclusive
Cc1cc(-c2nc3ncccc3[nH]2)c(C)[nH]1	HEK cytotox inconclusive, Luciferase inh 39.8µM, NIH3T3 tox inconclusive
CCOC(=O)CCNC(=O)N1CCC(N2C(=O)C3(CCCCC3)C2c2ccccc2)CC1 (stereo not given)	none (no result: Luciferase inh, NPR1 antag)
COc1cccc(CNC(=O)C2CCN(C(=O)c3ncn4c3COC(c3ccccc3)C4)CC2)c1 (stereo not given)	Luciferase inh 22µM
COc1ccccc1C(=O)N1CCCn2nc(C)c(-c3ccccc3C(C)C)c21	HEK cytotox 89µM, NIH3T3 tox inconclusive
Fc1ccc(CN2CCOC[C@H]2c2ncc(-c3ccc(Cl)s3)[nH]2)cc1	HEK cytotox 79µM, NPR1 antag inconclusive, NIH3T3 tox inconclusive

High-throughput results (PubChem BioAssay)
